Each compound was assayed against AMP-activated protein kinase, AMPK (Homo sapiens) (UniProt P54646+O43741+P54619+Q9UGJ0+Q9Y478+Q13131+Q9UGI9) (assay: AMP-dependent Kinase enzyme assay. An in vitro enzyme assay that detects ADP turnover that is directly proportional to AMPK activity. This uses naive AMPK that is activated during the assay with MK-8722). Conditions: 30 µM.
Assay type: functional
Parameters: scale not given: direction of the effect not stated beside the values

Compound	Percent Effect
CS(=O)(=O)NCC1Cc2ccccc2O1 (stereo not given)	-1.87%
CN(Cc1ccc(F)cc1)Cc1cc2c(cc1Br)OCCO2	-2.13%
CCc1ccc(CN2CCOC(Cc3cccc(F)c3)C2)nc1 (stereo not given)	5.27%
COc1ccc(F)cc1CN(CC(N)=O)C(C)C	-8.18%
Cc1nc(N)nc(C)c1CC(=O)N1CCC2(CC1)OCCCC2O (stereo not given)	73.8%
CCCNc1ncc(CN2CCOC(Cc3cccc(F)c3)C2)cn1 (stereo not given)	6.84%
CNS(=O)(=O)CC(=O)N(C1CCCC1)C1CC1	-3.58%
COCCN1C[C@@H](C(=O)O)[C@H](c2ccccc2C)C1	-1.51%
CCN(CC)c1ncccc1CNCc1ccc(Cl)s1	-3.79%
CCC(C)Oc1ccc(CNCCc2c[nH]cn2)cc1Cl (stereo not given)	-17.6%
CCN1CCC(CC(=O)NCCc2nc(C)cc(C)n2)CC1	1.66%
Cc1ccc2nc(CNCCCOc3ccccc3)cc(O)c2c1	2.49%
CNC(=O)C1(C)CN(S(=O)(=O)c2cccc(OC)c2)CCO1 (stereo not given)	4.63%
CC(=O)N1CC(c2ccnc(Nc3nccs3)n2)C1	1.83%
Cc1cc(C2CCCN(Cc3nnc(Cc4ccccc4)o3)C2)n[nH]1 (stereo not given)	18%
C=Cn1ncc(CN2CCC(c3ncc(Cl)cc3S(C)(=O)=O)CC2)c1C	-0.153%
Cc1ccc(C)c(CC(=O)NC2CCCS(=O)(=O)C2)c1 (stereo not given)	-5.26%
CCn1ncnc1C1CC(=O)NCc2nc(N3CCCC3)sc21 (stereo not given)	-10.2%
CN(C)Cc1cccc(-c2cccnc2C(=O)NCc2ccco2)c1	20%
CS(=O)(=O)N1CCC(CNc2cc(Cl)ccc2C#N)CC1	7.86%

Compound	Percent Effect
COc1ncccc1-c1cc(C(N)=O)ccn1	1.56%
O=C(NCC1CCS(=O)(=O)C1)N(Cc1ccccn1)C1CC1 (stereo not given)	-6.01%
O=C(NCc1nnc2n1CCC2)c1ccc(Br)s1	-4.78%
O=C(NCC(F)(F)F)c1ccc(-n2cncn2)nn1	-2.06%
CC(C)c1nn(C)c(Cl)c1CNCC(=O)N1CCN(C)CC1	-14.6%
O=C(Nc1cccnc1)NC1CCN(c2ccccc2OC(F)F)C1 (stereo not given)	0.675%
COC(=O)N1CCCCC1C(=O)N1CCC(c2ccncc2)CC1 (stereo not given)	1.07%
COCCS(=O)(=O)NCc1ccc(N(C)C)c(C)c1	6.36%
COC(=O)Cn1c(C)cc(=O)c2cc(F)ccc21	1.38%
CCN(C)Cc1cccc(CNC(=O)NCCc2ccccn2)c1	3.33%
CN(CC1(CO)CCC1)c1nc2c(c(=O)[nH]1)Cc1ccccc1OC2	1.42%
CCOCC(C)(C)NC(=O)Nc1cc(F)ccc1OC	1.04%
Cc1ccc(NC(=O)CN[C@H](C(N)=O)C(C)C)cc1F	-14.9%
CCC[C@@H]1CN(Cc2ccc(C(F)(F)F)nc2)C[C@H]1C(=O)O	-4.32%
CCOC(=O)c1n[nH]cc1CN1CCOC(Cc2ccc(F)cc2)C1 (stereo not given)	1.89%
O=C(C1CC1)N1CCCCCC1C1CCN(c2ncccn2)CC1 (stereo not given)	-6.9%
O=c1cc(N2CCCC2)cnn1Cc1noc(C2CCCO2)n1 (stereo not given)	-1.31%
O=C(CCC1CCCO1)NCCN1CCCCC1 (stereo not given)	-1.67%
COc1cc(N2CCN(Cc3ccc(C)o3)C(CCO)C2)nc(N)n1 (stereo not given)	0.197%
CC(c1nccs1)N(C)S(=O)(=O)NCc1ccccc1 (stereo not given)	-1.57%

— ChEMBL document CHEMBL3988442, “University of Dundee, Small-Polar-MMV Screening Library” (2021)
